Measured values taken from PubChem BioAssay.
Calls of active or inactive are those of the source.

Tests used:
[1] = test system: Human papillomavirus type 1a protein E7 (residues 44-93); assay: small molecules binding HPV E7 44-93 – biochemical, small-molecule microarray, residues 44-93, 635 nm fluorescence, primary screen (AID 1108); conditions: fluorescence 635 nm, higher = more signal;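 also: E7 fragment applied at 1 µg/mL in TBST for 1 h at 4 C; score combines spot fluorescence with its signal to noise ratio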
[2] = hepatitis C replication reporter changes, two-sided – Huh7 cells, luciferase reporter, HCV replication inhibitor project, primary screen (AID 1109); conditions: Huh7 HCV replicon luciferase reporter, 48 h; higher = more signal;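 also: huh7 hepatoma cells harbouring a luciferase neomycin HCV replicon reporter; luciferase luminescence as measure of HCV replicon replication; test concentration not given here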
[3] = target: Left-right determination factor 2 (Homo sapiens) (UniProt O00292); assay: small molecules binding LEFTY2 protein – biochemical, small-molecule microarray, 635 nm fluorescence scan, primary screen (AID 1110); conditions: higher = more signal
Sequence of Left-right determination factor 2 (Homo sapiens) (O00292 whole entry, looked up): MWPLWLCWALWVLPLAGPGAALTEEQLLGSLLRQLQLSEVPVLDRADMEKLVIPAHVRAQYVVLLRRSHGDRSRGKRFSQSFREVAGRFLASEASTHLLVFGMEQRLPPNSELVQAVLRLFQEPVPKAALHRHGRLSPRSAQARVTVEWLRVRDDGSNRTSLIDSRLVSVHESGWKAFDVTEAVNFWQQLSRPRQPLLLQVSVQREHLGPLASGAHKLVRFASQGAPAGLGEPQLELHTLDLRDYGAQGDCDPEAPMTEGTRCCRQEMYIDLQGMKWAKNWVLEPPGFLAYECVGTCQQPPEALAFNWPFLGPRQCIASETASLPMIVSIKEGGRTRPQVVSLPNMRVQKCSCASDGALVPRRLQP

[4] = target: Calmodulin-1 (Homo sapiens) (UniProt P0DP23); assay: small molecules binding calmodulin-1 with EGTA – biochemical, small-molecule microarray, Cy5-labelled CALM1, profiling panel (AID 1111); conditions: Cy5-CALM1 binding fluorescence, higher = more signal;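 also: labelled calmodulin applied in Tris saline Tween buffer holding calcium plus EGTA and DTT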
[5] = target: Calmodulin-1 (Homo sapiens) (UniProt P0DP23); assay: small molecules binding Ca-loaded calmodulin-1 – biochemical, small-molecule microarray, Cy5-labelled CALM1, plus calcium, artefact control for SMM control-protein annotation, profiling panel (AID 1112); conditions: Cy5-CALM1 binding fluorescence, higher = more signal;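 also: score merges spot fluorescence with signal to noise from triplicate slides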
[6] = probe aWnt5a binding to arrayed compounds – biochemical, biotinylated probe, 635/667 nm fluorescence, primary screen (AID 1113); conditions: small-molecule microarray, higher = more signal;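 also: score merges 667 nm fluorescence intensity with signal-to-noise per printed feature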
[7] = probe aShh binding to arrayed compounds – biochemical, biotinylated probe, 635/667 nm fluorescence, primary screen (AID 1114); conditions: small-molecule microarray, higher = more signal;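 also: probe is biotin-labelled aShh protein from a stem cell growth factor screen; measures binding of labelled protein to compounds printed on the slide; score merges feature fluorescence at 667 nm with signal-to-noise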
[8] = probe aNog binding to arrayed compounds – biochemical, biotinylated probe, 635/667 nm fluorescence, primary screen (AID 1115); conditions: small-molecule microarray, higher = more signal;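 also: probe is biotinylated aNog protein used at 0.15 µg/mL for 1 h at 4 C; z-score combines 667 nm fluorescence of each spot with its signal to noise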
[9] = target: Torsin-1A-interacting protein 1 (Homo sapiens) (UniProt Q5JTV8); assay: compound microarray binding of lysate hLAP1 – cell lysate, small-molecule microarray, COS7 lysate, 635/667 nm fluorescence, primary screen (AID 1116); conditions: 635 nm fluorescence, higher = more signal
Sequence of Torsin-1A-interacting protein 1 (Homo sapiens) (Q5JTV8 whole entry, looked up): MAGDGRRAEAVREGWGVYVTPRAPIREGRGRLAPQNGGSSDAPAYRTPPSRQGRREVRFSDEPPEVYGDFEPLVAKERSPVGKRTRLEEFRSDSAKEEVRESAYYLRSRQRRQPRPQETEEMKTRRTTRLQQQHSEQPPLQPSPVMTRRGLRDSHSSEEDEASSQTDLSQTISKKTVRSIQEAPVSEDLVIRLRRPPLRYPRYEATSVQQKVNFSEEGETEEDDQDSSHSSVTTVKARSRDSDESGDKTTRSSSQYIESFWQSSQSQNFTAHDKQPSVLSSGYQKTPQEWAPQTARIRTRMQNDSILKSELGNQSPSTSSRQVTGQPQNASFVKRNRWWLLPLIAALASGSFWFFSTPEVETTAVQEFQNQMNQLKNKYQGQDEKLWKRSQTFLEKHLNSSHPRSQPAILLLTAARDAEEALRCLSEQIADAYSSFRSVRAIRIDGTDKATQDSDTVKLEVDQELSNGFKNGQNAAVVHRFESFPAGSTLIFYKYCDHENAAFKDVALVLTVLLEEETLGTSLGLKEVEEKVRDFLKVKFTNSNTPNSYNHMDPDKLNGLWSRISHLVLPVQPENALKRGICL

[10] = target: Alpha-bungarotoxin (Bungarus multicinctus) (UniProt P60615); assay: compounds binding labelled alpha-BTX control protein – biochemical, small-molecule microarray, Alexa647 label, 635/667 nm fluorescence, artefact control for SMM control protein annotation, profiling panel (AID 1117); conditions: alpha-BTX-A647 binding fluorescence, higher = more signal
Sequence of Alpha-bungarotoxin (Bungarus multicinctus) (P60615 whole entry, looked up): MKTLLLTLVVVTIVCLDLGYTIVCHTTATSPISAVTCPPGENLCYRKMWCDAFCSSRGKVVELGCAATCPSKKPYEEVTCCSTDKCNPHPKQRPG

Albumin (Bos taurus) = Albumin (Bos taurus) (UniProt P02769); assay: compounds binding labelled BSA control protein – biochemical, small-molecule microarray, Alexa647 label, 635/667 nm fluorescence, artefact control for SMM control protein annotation, profiling panel (AID 1118); conditions: BSA-A647 binding, fluorescence 635 nm, higher = more signal;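 also: score merges 667 nm emission intensity and signal-to-noise per printed compound spot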
Sequence of Albumin (Bos taurus) (P02769 whole entry, looked up): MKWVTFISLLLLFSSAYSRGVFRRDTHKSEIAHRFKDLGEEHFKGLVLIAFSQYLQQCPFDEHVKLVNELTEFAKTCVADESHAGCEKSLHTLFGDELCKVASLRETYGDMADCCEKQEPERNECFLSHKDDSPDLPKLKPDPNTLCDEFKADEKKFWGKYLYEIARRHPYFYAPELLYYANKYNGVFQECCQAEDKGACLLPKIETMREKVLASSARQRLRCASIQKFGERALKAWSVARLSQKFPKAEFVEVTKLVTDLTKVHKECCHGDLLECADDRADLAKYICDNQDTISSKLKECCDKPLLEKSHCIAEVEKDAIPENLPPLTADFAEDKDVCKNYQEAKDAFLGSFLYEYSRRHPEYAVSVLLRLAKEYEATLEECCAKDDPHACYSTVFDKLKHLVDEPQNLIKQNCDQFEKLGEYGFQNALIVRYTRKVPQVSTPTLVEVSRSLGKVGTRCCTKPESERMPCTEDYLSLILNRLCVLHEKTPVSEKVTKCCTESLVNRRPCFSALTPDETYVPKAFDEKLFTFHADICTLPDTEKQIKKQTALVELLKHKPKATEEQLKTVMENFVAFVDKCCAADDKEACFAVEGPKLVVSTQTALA

[11] = probe aXIP binding to arrayed compounds – biochemical, NeuroSMM set, 635/667 nm fluorescence, primary screen (AID 1119); conditions: small-molecule microarray, higher = more signal, called active from +8 up or from −8 down;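 also: probe is the protein aXip251-270 applied at 1 µg/mL to compound-printed slides; binding of probe to printed compounds measured as 667 nm fluorescence plus signal to noise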
[12] = probe aNOTCH3 binding on compound microarray – biochemical, small-molecule microarray, 635/667 nm fluorescence, primary screen (AID 1120); conditions: higher = more signal;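 also: probe is a biotin-tagged antibody raised against NOTCH3 rather than NOTCH3 protein; score merges spot fluorescence near 667 nm with spot signal to noise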
[13] = probe aNOTCH2 binding on compound microarray – biochemical, small-molecule microarray, 635/667 nm fluorescence, primary screen (AID 1121); conditions: higher = more signal;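 also: score merges feature fluorescence read at 667 nm with its signal to noise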
[14] = target: Carbonic anhydrase 2 (Homo sapiens) (UniProt P00918); assay: compounds binding carbonic anhydrase 2 – biochemical, small-molecule microarray, Alexa647-labelled CAII, profiling panel (AID 1122); conditions: CAII-A647 binding fluorescence, higher = more signal
[15] = COS7 lysate on small-molecule microarray, probe aHis, 635 nm (AID 1123); conditions: COS7 cell lysate, fluorescence, higher = more signal;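 also: z-score combines 667nm fluorescence intensity with signal-to-noise per printed compound spot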
[16] = probe aLAP1 signal on lysate-treated microarray – cell lysate, small-molecule microarray, COS7 lysate, primary screen (AID 1124); conditions: probe aLAP1, fluorescence, higher = more signal;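 also: lysate comes from COS7 cells expressing LAP1 and is applied at 0.3 µg/mL; score merges spot fluorescence near 667 nm with signal-to-noise over triplicate slides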
Sam68 (KHDRBS1) = assay: compounds binding KHDRBS1 protein – biochemical, small-molecule microarray, 635 nm fluorescence, primary screen (AID 1125); conditions: higher = more signal;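 also: score merges 667 nm channel intensity with signal to noise over triplicate slides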
[17] = test system: Chordin-like protein 2 (CHRDL2); assay: compounds binding chordin-like 2 – biochemical, small-molecule microarray, 635 nm fluorescence, primary screen (AID 1126); conditions: fluorescence 635 nm, higher = more signal;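 also: printed compound slides probed with Chrdl2 protein at 4 µg/mL for 1 h at 4 C; score merges 667 nm emission intensity with signal to noise over three replicate slides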
[18] = target: Concanavalin-A (Canavalia ensiformis) (UniProt P02866); assay: compounds binding concanavalin A lectin – biochemical, small-molecule microarray, Alexa647 label, 635 nm, artefact control for SMM control protein annotation, primary screen (AID 1127); conditions: ConA-A647 binding fluorescence, higher = more signal;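 also: z combines 667 nm emission intensity with signal-to-noise across three replicate slides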
Sequence of Concanavalin-A (Canavalia ensiformis) (P02866 whole entry, looked up): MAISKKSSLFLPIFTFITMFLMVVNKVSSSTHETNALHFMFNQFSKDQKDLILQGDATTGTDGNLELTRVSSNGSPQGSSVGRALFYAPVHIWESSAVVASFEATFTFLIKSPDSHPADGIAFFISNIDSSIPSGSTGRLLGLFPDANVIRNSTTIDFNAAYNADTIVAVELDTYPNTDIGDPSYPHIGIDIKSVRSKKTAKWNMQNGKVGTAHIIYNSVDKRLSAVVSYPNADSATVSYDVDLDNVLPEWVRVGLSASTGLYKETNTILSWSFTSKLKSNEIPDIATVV

SMILES | composite z-score [1] | z-score [2] | composite z-score [3] | composite z-score [4] | composite z-score [5] | composite z-score [6] | composite z-score [7] | composite z-score [8] | composite z-score [9] | composite z-score [10] | composite z-score (Albumin (Bos taurus)) | composite Z-score [11] | composite z-score [12] | composite z-score [13] | composite z-score [14] | composite z-score [15] | composite z-score [16] | composite z-score (Sam68 (KHDRBS1)) | composite z-score [17] | composite z-score [18]
COC(=O)[C@@H]1N=C(c2ccc(OCCCO)cc2)O[C@@H]1c1ccccc1CN=[N+]=[N-] | 1.41 | -2.67 | -0.769 | 0.393 | -0.292 | 0.0224 | 0.131 | 1.29 | 0.609 | 0.893 | 0.273 | 0.443 (inactive) | 0.181 | -0.0162 | 0.552 | 1.18 | -0.0169 | 0.513 | -0.689 | 0.116
C=CCC(OC(C)=O)[C@@H]1[C@@H](N(Cc2ccc(-c3cccc(C(F)(F)F)c3)o2)C(=O)Cc2ccc(OC)cc2)c2cc(OCCCO)ccc2N1C(=O)c1ccc2ccccc2n1 (stereo not given in full) | -0.551 | 0.185 | -0.323 | -0.698 | -0.605 | -0.0017 | -0.0904 | 0.227 | -0.366 | -0.362 | -0.739 | -0.117 (inactive) | -0.0311 | -0.0956 | -0.165 | 0.516 | -0.136 | -1.29 | 0.763 | -0.388
[N-]=[N+]=NCc1ccccc1C[C@@]1(C(=O)O)N=C(c2ccc(OCCCO)cc2)O[C@@H]1c1ccccc1CN=[N+]=[N-] | 1.39 | -1.84 | 0.219 | 0.973 | -0.0107 | 0.0676 | 0.0121 | -0.56 | 0.74 | 1.27 | 0.516 | 0.259 (inactive) | 0.244 | -0.0716 | 0.573 | 0.0091 | 0.0036 | 1.31 | -0.0541 | 1.11
C=C(CCCC)/C(=C/C[C@H](OC(C)=O)c1cccc(OCCO)c1)c1cc(C(=O)OC)ccc1OC | -0.323 | -1.95 | -0.277 | -0.343 | -1.12 | -0.0721 | 0.0062 | 0.257 | 0.455 | -0.0712 | 0.387 | -0.822 (inactive) | -0.21 | -0.132 | 0.355 | -0.148 | 0.147 | 0.302 | -0.149 | -0.795
CCCCC(O)C1C=CC2C(=O)NC(=O)C2N1Nc1ccc(Cl)cc1Cl (stereo not given) | 0.694 | -1.12 | -1.11 | 0.436 | 0.476 | 0.0915 | 0.0483 | 1.31 | -0.0411 | 1.1 | 0.891 | 0.593 (inactive) | 0.23 | 0.0264 | 0.253 | 2.54 | 0.0614 | 0.0434 | -0.452 | 0.255
